Here are results for five molecules from PubChem BioAssay.

Assay [1] concerns PRMT1 (protein arginine N-methyltransferase 1). Nature of the assay: PRMT1 binders on small-molecule microarrays, primary screen, biochemical, small-molecule microarray, 635 nm fluorescence (AID 1088).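 Further: binding of Prmt1 protein to compounds spotted on small-molecule microarray slides.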 The settings on record: small-molecule microarray binding, higher = more signal.
Assay [2] can be described thus: yeast growth modulation, basal conditions, primary screen, YJM789 clinical isolate, OD600, 24 h (AID 1089).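 Further: growth of clinical yeast isolate S. cerevisiae YJM 789 seeded 1000 cells per well; test concentration not given here.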 The settings on record: S. cerevisiae YJM789 growth, higher = more signal, called active from +8 up or from −8 down.
The nature of assay [3]: fission yeast growth modulation, primary screen, strain 972, OD600, 24 h, no modulator (AID 1090).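 Further: basal condition with compound alone and no growth modifier present; test concentration not given here.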 Conditions: S. pombe 972 growth, higher = more signal, called active from +8 up or from −8 down.
Assay [4] in a line: S. cerevisiae growth modulation with rapamycin, primary screen, strain BY4716, OD600, 96 h (AID 1091). Further: test concentration not given here. The settings on record: higher = more signal, called active from +8 up or from −8 down.
Assay [5] has as its target Torsin-1A-interacting protein 2 (Homo sapiens) (UniProt Q8NFQ8). The assay can be described thus: LULL1 binders on small-molecule microarray, primary screen, cell lysate, human LULL1 lysate, 635/667 nm fluorescence (AID 1092).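 Further: probe is lysate of COS7 cells overexpressing human LULL1; score merges per-feature 667 nm fluorescence with signal-to-noise.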 The settings on record: hLULL1 lysate binding, 635 nm fluorescence, higher = more signal.
A short description of assay [6]: E. coli growth modulation, two-sided OD650, primary screen, E. coli filamentation project, strain DRC41, 24 h (AID 1093).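 Further: MC1000 strain lacking acrAB efflux and sulA so SOS filamentation is blocked; test concentration not given here.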 The settings on record: OD650, 24 h, higher = more signal, called active from +8 up or from −8 down.
The nature of assay [7]: small-molecule microarray binders of probe aLefty2, primary screen, biochemical, biotinylated probe, 635/667 nm fluorescence (AID 1094).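 Further: score merges spot fluorescence near 667 nm with spot signal-to-noise ratio.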 The settings on record: higher = more signal.
For assay [8], the system named is Noggin (protein binding on small-molecule microarray). Nature of the assay: Noggin binders on small-molecule microarray, primary screen, biochemical, 635/667 nm fluorescence (AID 1095).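 Further: score merges 667 nm feature fluorescence with signal to noise over triplicate slides.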 Conditions: 635 nm fluorescence, higher = more signal.
Assay [9] addresses Neurogenic locus notch homolog protein 3 (Homo sapiens) (UniProt Q9UM47). The assay can be described thus: NOTCH3 binders on small-molecule microarray, primary screen, biochemical, 635/667 nm fluorescence (AID 1096). Conditions: NOTCH3 binding, 635 nm fluorescence, higher = more signal.
The nature of assay [10]: small-molecule microarray binders of probe aEGFR, primary screen, biochemical, biotinylated probe, 635/667 nm fluorescence (AID 1097).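 Further: probe is a biotinylated anti-EGFR antibody binding compounds printed on slides; score combines fluorescence near 667 nm and signal to noise of each spot.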 The settings on record: higher = more signal.
Assay [11] relates to Plasmodium falciparum Sir2 (PF13_0152, Sir2A). The assay can be described thus: pfSir2 binders on small-molecule microarrays, primary screen, biochemical, small-molecule microarray, 635 nm fluorescence (AID 1098).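 Further: score merges spot fluorescence intensity with its signal-to-noise ratio.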 The settings on record: small-molecule microarray binding, fluorescence 635 nm; higher = more signal.
Assay [12] can be described thus: small-molecule microarray binders of probe aDKK1, primary screen, biochemical, biotinylated probe, 635/667 nm fluorescence (AID 1099).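 Further: score merges 667nm spot fluorescence with signal to noise across triplicate slides; reference of the scale not given here.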 The settings on record: higher = more signal.
A short description of assay [13]: small-molecule microarray binders of probe aCHRDL2, primary screen, biochemical, biotinylated probe, 635/667 nm fluorescence (AID 1100). Conditions: higher = more signal.
A short description of assay [14]: splicing luciferase reporter signal modulators, primary screen, spliceosome inhibition project, cell-based, HEK293, splice +/- reporter (AID 1101).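 Further: HEK293 cells carrying a splicing-competent luciferase reporter gene; test concentration not given here.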 Conditions: luminescence, 24 h, higher = more signal, called active from +8 up or from −8 down. (Reporter assays use an easily measured gene product as a stand-in for the process of interest.)
Assay [15] concerns the target Fibroblast growth factor 10 (Homo sapiens) (UniProt O15520). The assay can be described thus: FGF10 binders on small-molecule microarrays, primary screen, biochemical, small-molecule microarray, 635 nm fluorescence (AID 1102). Conditions: FGF10 binding, fluorescence 635 nm, higher = more signal.
Assay [16] has as its system glycogen synthase kinase-3 (GSK3A per assay name; protocol says GSK3B). The assay can be described thus: GSK3 binders on small-molecule microarrays, primary screen, biochemical, small-molecule microarray, 635 nm fluorescence, GSK3A (AID 1103). Further: the record names both GSK3A and GSK3B. Conditions: small-molecule microarray binding, fluorescence 635 nm; higher = more signal.
Assay [17] deals with Epidermal growth factor receptor (Homo sapiens) (UniProt P00533). Nature of the assay: EGFR binders on small-molecule microarrays, primary screen, biochemical, small-molecule microarray, 635 nm fluorescence (AID 1104).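 Further: score merges 667 nm emission intensity with spot signal to noise over triplicate slides.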 The settings on record: EGFR binding, higher = more signal.
Sequence of Epidermal growth factor receptor (Homo sapiens) (P00533 whole entry, looked up): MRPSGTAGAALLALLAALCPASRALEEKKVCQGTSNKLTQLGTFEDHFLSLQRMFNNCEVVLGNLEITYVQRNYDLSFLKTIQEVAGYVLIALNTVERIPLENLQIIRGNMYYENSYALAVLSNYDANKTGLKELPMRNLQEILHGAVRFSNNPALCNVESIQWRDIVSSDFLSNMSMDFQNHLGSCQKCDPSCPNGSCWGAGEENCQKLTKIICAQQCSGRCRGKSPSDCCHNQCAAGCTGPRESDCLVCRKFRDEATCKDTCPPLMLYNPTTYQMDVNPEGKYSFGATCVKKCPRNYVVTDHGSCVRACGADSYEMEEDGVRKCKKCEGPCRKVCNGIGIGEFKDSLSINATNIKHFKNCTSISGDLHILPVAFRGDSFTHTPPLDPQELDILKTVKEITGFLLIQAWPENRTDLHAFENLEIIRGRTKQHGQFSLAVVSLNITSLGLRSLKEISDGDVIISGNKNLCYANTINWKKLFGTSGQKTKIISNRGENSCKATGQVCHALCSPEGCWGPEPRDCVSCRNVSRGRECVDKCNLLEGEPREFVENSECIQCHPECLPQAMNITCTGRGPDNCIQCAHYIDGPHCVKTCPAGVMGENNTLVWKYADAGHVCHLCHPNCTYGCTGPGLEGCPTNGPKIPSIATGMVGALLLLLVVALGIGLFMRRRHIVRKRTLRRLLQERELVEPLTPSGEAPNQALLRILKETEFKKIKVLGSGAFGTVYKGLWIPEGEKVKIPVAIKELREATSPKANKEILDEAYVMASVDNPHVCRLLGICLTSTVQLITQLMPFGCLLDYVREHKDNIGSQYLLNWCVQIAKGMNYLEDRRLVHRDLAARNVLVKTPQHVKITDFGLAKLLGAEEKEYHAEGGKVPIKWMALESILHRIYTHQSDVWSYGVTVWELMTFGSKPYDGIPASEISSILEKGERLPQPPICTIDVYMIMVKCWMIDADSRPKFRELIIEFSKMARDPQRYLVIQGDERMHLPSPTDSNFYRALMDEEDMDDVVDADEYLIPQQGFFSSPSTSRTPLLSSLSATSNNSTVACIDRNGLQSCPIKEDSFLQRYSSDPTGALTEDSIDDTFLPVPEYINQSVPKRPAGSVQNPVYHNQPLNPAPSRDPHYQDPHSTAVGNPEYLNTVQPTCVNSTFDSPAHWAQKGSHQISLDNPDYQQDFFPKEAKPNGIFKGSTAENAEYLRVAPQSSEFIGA
In assay [18] the target is Follistatin-related protein 3 (Homo sapiens) (UniProt O95633). Nature of the assay: FSTL3 binders on small-molecule microarrays, primary screen, biochemical, small-molecule microarray, 635 nm fluorescence (AID 1105).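 Further: score merges emission near 667 nm and signal to noise per printed spot across three slides.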 Conditions: FSTL3 binding, higher = more signal.
Sequence of Follistatin-related protein 3 (Homo sapiens) (O95633 whole entry, looked up): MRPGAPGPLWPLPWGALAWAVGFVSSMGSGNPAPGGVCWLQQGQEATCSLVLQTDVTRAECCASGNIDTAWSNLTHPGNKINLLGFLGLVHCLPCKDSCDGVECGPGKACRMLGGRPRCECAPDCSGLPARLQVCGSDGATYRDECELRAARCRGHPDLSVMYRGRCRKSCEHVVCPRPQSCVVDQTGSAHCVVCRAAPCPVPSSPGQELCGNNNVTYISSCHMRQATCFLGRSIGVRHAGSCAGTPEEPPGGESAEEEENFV
Assay [19] has as its target Dickkopf-related protein 1 (Homo sapiens) (UniProt O94907). Nature of the assay: DKK1 binders on small-molecule microarrays, primary screen, biochemical, small-molecule microarray, 635 nm fluorescence scan (AID 1106).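 Further: score merges emission near 667 nm with signal to noise over three replicate slides.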 The settings on record: DKK1 binding, higher = more signal.
The test system of assay [20] is Inhibin beta A chain (activin A). Nature of the assay: INHBA (activin A) binders on microarrays, primary screen, biochemical, small-molecule microarray, 635 nm fluorescence scan (AID 1107).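 Further: mouse activin A protein probed at 4.33 µg/mL on printed slides; score merges bound-protein fluorescence near 667 nm with spot signal-to-noise.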 The settings on record: small-molecule microarray binding, higher = more signal.

The source made the active and inactive calls.

Sequence of Fibroblast growth factor 10 (Homo sapiens) (O15520 whole entry, looked up): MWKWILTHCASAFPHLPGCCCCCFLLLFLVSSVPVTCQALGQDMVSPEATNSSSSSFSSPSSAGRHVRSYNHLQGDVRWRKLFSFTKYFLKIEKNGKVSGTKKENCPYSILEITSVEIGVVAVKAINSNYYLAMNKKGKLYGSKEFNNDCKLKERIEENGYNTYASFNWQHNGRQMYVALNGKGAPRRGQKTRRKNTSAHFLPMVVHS
Sequence of Neurogenic locus notch homolog protein 3 (Homo sapiens) (Q9UM47 whole entry, looked up): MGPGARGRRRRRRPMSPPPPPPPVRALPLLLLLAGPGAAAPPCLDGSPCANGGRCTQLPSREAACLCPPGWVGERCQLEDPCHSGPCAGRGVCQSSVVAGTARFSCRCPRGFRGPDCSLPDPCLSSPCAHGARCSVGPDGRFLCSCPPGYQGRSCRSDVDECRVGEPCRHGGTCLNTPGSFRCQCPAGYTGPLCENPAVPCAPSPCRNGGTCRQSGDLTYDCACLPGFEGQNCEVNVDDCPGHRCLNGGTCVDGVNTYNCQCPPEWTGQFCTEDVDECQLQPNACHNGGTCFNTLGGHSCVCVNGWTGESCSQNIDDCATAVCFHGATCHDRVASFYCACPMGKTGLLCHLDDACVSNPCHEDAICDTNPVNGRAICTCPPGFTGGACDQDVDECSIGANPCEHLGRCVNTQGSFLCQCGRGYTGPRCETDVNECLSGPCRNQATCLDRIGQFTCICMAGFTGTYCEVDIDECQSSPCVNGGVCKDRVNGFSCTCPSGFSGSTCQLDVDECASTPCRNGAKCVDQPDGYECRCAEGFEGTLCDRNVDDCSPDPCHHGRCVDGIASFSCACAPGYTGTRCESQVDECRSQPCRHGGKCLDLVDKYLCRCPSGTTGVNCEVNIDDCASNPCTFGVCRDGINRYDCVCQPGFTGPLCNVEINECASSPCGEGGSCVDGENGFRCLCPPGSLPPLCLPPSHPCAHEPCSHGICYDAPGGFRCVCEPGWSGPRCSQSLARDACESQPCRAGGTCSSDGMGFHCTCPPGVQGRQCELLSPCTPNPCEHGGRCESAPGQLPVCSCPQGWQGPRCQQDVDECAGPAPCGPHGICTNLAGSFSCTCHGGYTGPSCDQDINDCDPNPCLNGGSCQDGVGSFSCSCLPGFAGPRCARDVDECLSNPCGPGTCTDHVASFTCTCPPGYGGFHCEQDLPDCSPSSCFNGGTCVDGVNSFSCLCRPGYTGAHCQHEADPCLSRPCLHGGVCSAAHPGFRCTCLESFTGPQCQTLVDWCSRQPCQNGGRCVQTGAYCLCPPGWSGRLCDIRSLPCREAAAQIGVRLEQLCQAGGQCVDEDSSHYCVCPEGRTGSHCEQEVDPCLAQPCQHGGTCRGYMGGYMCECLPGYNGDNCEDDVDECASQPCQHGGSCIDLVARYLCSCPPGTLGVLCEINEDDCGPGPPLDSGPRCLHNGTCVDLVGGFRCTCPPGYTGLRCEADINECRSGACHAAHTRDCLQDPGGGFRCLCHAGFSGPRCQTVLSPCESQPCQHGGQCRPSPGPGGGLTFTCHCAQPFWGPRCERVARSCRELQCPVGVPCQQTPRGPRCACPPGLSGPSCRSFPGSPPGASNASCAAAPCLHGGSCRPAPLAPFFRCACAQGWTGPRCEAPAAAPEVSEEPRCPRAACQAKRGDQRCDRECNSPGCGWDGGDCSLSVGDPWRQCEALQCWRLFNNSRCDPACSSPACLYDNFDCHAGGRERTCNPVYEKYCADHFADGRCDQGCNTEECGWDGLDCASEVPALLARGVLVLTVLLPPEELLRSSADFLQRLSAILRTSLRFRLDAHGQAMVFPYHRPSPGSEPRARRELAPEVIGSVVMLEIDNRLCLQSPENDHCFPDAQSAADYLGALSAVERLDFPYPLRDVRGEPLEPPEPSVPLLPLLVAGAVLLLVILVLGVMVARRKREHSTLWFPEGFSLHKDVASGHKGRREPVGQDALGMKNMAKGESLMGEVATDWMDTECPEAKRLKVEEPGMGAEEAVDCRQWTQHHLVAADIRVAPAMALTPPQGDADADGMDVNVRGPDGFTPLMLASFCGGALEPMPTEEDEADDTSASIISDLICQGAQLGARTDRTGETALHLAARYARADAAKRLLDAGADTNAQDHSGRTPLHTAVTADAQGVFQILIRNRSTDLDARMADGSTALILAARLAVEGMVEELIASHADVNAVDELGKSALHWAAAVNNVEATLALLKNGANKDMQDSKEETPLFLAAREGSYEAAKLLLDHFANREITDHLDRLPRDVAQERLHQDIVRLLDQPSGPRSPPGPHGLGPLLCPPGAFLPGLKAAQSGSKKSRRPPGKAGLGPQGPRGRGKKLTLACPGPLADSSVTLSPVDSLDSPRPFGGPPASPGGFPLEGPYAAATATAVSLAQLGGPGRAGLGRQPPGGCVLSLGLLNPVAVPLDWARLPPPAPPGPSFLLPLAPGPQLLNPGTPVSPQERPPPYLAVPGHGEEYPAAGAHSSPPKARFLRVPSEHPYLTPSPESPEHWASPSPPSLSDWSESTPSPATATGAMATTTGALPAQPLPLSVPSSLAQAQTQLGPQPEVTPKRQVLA
Sequence of Dickkopf-related protein 1 (Homo sapiens) (O94907 whole entry, looked up): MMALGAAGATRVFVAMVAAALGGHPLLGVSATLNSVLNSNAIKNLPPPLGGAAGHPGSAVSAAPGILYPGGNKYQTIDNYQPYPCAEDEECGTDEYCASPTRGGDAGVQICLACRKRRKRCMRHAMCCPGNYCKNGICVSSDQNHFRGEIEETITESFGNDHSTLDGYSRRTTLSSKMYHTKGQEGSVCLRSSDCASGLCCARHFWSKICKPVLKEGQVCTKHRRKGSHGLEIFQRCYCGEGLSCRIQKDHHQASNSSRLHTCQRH
Sequence of Torsin-1A-interacting protein 2 (Homo sapiens) (Q8NFQ8 whole entry, looked up): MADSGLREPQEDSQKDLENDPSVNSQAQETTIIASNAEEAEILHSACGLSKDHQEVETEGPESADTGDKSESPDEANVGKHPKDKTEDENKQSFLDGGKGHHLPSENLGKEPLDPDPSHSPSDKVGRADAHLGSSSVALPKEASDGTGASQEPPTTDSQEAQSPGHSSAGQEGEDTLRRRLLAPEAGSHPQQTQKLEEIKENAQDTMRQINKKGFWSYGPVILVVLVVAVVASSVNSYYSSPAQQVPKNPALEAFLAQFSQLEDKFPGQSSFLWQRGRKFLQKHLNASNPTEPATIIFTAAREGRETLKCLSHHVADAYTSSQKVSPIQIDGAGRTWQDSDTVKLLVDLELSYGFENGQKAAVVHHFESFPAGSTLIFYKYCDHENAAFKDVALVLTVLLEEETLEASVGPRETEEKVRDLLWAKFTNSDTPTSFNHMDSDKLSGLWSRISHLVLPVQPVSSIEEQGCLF

As to `O=C1c2ccccc2[C@](Cc2ccccc2I)(C(=O)O)[C@H](c2ccc(CO)cc2)N1Cc1ccccc1`, the composite z-score in assay [1] is 1.55; in assay [5] it was 2.5; in [7], 0.0299; in [8] it was -0.57; in assay [9] it was -0.0277; in assay [10], -0.027. For the same molecule, the composite z-score in assay [11] is 1.39; in assay [12] it was 0.486; in assay [13], 0.736; in [15], -0.011; in assay [16] it was -0.0481; in [17], -0.964. Also, the composite z-score in assay [18] is -0.509; in assay [19], -0.69; in assay [20] it was -0.309. Further, the z-score was -2.23 (inactive) in assay [2]; -0.912 (inactive) in [3]; -1.22 (inactive) in [4]; 0.66 (inactive) in assay [6]; 0.188 (inactive) in assay [14].
For the molecule `NCCCC[C@@H]1NC(=O)[C@H]2C[C@@H](C(=O)NCc3ccc(F)cc3)[C@@H](c3cccc(OCCO)c3)N2C1=O`, the composite z-score is 1.56 in assay [1]; 2.69 in assay [5]; -0.0258 in assay [7]; 1.81 in assay [8]; 1.05 in [9]; 0.0176 in [10]. Besides, the composite z-score in assay [11] is 1.43; in [12], 0.0142; in assay [13], -0.142; in [15], 1.32; in [16] it was 1.34; in assay [17] it was 0.803. Further, the composite z-score was determined as 1.47 in assay [18], 1.6 in assay [19] and 0.799 in [20]. The z-score is 1.74 (inactive) in assay [2]; -0.0785 (inactive) in assay [3]; 0.482 (inactive) in assay [4]; -0.765 (inactive) in assay [6]; -0.436 (inactive) in assay [14].
On to `NCCCC[C@@H]1NC(=O)[C@H]2C[C@@H](C(=O)O)[C@@H](c3cccc(OCCO)c3)N2C1=O`, for which the composite z-score in [1] turned out to be 1.53; in assay [5] it was 3.33; in assay [7], 0.781; in assay [8], 1.85; in assay [9], 1.02; in [10], 0.703. The composite z-score in [11] turned out to be 1.61; in assay [12] it was 1.21; in assay [13] it was 0.752; in assay [15], 1.51; in assay [16], 1.35; in [17] it was 1.53. Also, the composite z-score in assay [18] amounted to 1.53; in assay [19], 1.62; in assay [20], 1.03. In addition, the z-score in assay [2] is 1.42 (inactive); in assay [3], -1.66 (inactive); in assay [4], -0.503 (inactive); in assay [6], -1.31 (inactive); in [14], -0.615 (inactive).
Consider `CCCCC(=C=CC[C@H](O)c1ccc(OCCO)cc1)C[C@H](O)c1ccccn1`, for which the composite z-score was 1.54 in assay [1]; 1.72 in [5]; -0.0094 in [7]; 0.266 in assay [8]; 0.419 in assay [9]; 0.165 in [10]. The composite z-score was 0.856 in assay [11]; -0.0313 in [12]; -0.112 in assay [13]; 1.35 in assay [15]; 0.583 in assay [16]; -0.229 in assay [17]. Besides, the composite z-score in [18] was 0.416; in assay [19], 0.215; in assay [20], 0.669. The z-score was 0.415 (inactive) in [2]; -1.18 (inactive) in [3]; -0.539 (inactive) in assay [4]; 0.493 (inactive) in [6]; 0.107 (inactive) in assay [14].
Regarding `C=CCC(OC(C)=O)[C@@H]1[C@@H](N(Cc2ccc(-c3ccccc3)cc2)C(=O)c2ccc(-c3ccccc3)cc2)c2cc(OCCCO)ccc2N1C(=O)c1ccc2ccccc2n1` (stereo not given in full), the composite z-score in assay [1] was 0.474; in assay [5], 0.183; in assay [7] it was 0.121; in assay [8], 0.408; in assay [9] it was 0.361; in [10], -0.0494. In addition, the composite z-score was 0.212 in assay [11]; 0.103 in assay [12]; 0.168 in [13]; 0.46 in [15]; 0.213 in assay [16]; -0.486 in assay [17]. Also, the composite z-score in assay [18] was 0.204; in [19], -0.328; in assay [20], 1.38. The z-score in assay [2] is -0.755 (inactive); in assay [3] it was -0.638 (inactive); in [4] it was -0.0474 (inactive); in assay [6], 0.853 (inactive); in assay [14], -1.27 (inactive).
